Results reported in PubChem BioAssay AID1159580 (chemical genetic matrix, 2015).
Out of some 5,500 compounds screened, about 2,000 (36%) were called active. About 18% were inconclusive and are not listed. No stated cut-off is given here; in the data, active means normalized growth mostly below about 0.91 (no sharp cut-off); inconclusive means no clear call, values can overlap the other calls; inactive means mostly above about 0.92. Some of the results follow.

Experiment: chemical genetic growth profiling, strain panel (AID 1159580);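 further: tested at 20 µM; growth read once vehicle control cultures reached saturation at 30 °C; 1 = growth at the plate median or of vehicle wells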
Settings: growth OD

Measured: normalized growth

COc1ccc(CC2c3cc(OC)c(OC)cc3CCN2C)cc1OC (stereo unspecified)
inactive: S. cerevisiae deletion strains, locus YAL013W, strain DEP1, stronger effect = lower value 0.984 | S. cerevisiae deletion strains, locus YBR021W, strain FUR4, stronger effect = lower value 1.05 | S. cerevisiae deletion strains, locus YBR229C, strain ROT2, stronger effect = lower value 0.969 | S. cerevisiae deletion strains, locus YCL029C, strain bik1, stronger effect = lower value 0.988 | S. cerevisiae deletion strains, locus YDL035C, strain GPR1, stronger effect = lower value 0.997 | S. cerevisiae deletion strains, locus YDL074C, strain BRE1, stronger effect = lower value 0.964 | S. cerevisiae deletion strains, locus YDL101C, strain DUN1, stronger effect = lower value 0.961 | S. cerevisiae deletion strains, locus YDL134C, strain PPH21, stronger effect = lower value 0.981 | S. cerevisiae deletion strains, locus YDL185W, strain tfp1, stronger effect = lower value 0.951 | S. cerevisiae deletion strains, locus YDL192W, strain arf1, stronger effect = lower value 0.994 | S. cerevisiae deletion strains, locus YDR101C, strain arx1, stronger effect = lower value 1.01 | S. cerevisiae deletion strains, locus YDR150W, strain NUM1, stronger effect = lower value 0.974 | S. cerevisiae deletion strains, locus YDR162C, strain NBP2, stronger effect = lower value 0.941 | S. cerevisiae deletion strains, locus YDR318W, strain mcm21, stronger effect = lower value 1.02 | S. cerevisiae deletion strains, locus YDR388W, stronger effect = lower value 0.992 | S. cerevisiae deletion strains, locus YDR502C, strain sam2, stronger effect = lower value 0.974 | S. cerevisiae deletion strains, locus YEL061C, strain CIN8, stronger effect = lower value 0.988 | S. cerevisiae deletion strains, locus YER110C, stronger effect = lower value 0.987 | S. cerevisiae deletion strains, locus YER155C, strain BEM2, stronger effect = lower value 1 | S. cerevisiae deletion strains, locus YER167W, strain BCK2, stronger effect = lower value 0.997 | S. cerevisiae deletion strains, locus YGL078C, strain dbp3, stronger effect = lower value 0.976 | S. cerevisiae deletion strains, locus YGL086W, strain mad1, stronger effect = lower value 1.01 | S. cerevisiae deletion strains, locus YGL248W, strain PDE1, stronger effect = lower value 0.978 | S. cerevisiae deletion strains, locus YGR078C, strain PAC10, stronger effect = lower value 0.967 | S. cerevisiae deletion strains, locus YGR135W, strain pre9, stronger effect = lower value 0.957 | S. cerevisiae deletion strains, locus YGR229C, strain SMI1, stronger effect = lower value 0.997 | S. cerevisiae deletion strains, locus YGR252W, strain gcn5, stronger effect = lower value 1.08 | S. cerevisiae deletion strains, locus YHR030C, strain SLT2, stronger effect = lower value 1 | S. cerevisiae deletion strains, locus YHR079C, strain IRE1 (second series), stronger effect = lower value 0.99 | S. cerevisiae deletion strains, locus YHR094C, strain hxt1, stronger effect = lower value 0.988 | S. cerevisiae deletion strains, locus YHR129C, strain ARP1, stronger effect = lower value 0.987 | S. cerevisiae deletion strains, locus YHR200W, strain rpn10, stronger effect = lower value 0.982 | S. cerevisiae deletion strains, locus YIL066C, strain RNR3, stronger effect = lower value 0.971 | S. cerevisiae deletion strains, locus YIL073C, strain SPO22, stronger effect = lower value 1.02 | S. cerevisiae deletion strains, locus YIL125W, strain kgd1, stronger effect = lower value 0.983 | S. cerevisiae deletion strains, locus YIR030C, strain dcg1, stronger effect = lower value 0.979 | S. cerevisiae deletion strains, locus YJL095W, strain BCK1, stronger effect = lower value 0.985 | S. cerevisiae deletion strains, locus YJL134W, strain LCB3, stronger effect = lower value 0.993 | S. cerevisiae deletion strains, locus YJL168C, strain set2, stronger effect = lower value 0.98 | S. cerevisiae deletion strains, locus YJL187C, strain SWE1 (second series), stronger effect = lower value 0.959 | S. cerevisiae deletion strains, locus YJR043C, strain POL32, stronger effect = lower value 1.03 | S. cerevisiae deletion strains, locus YJR075W, strain HOC1, stronger effect = lower value 0.926 | S. cerevisiae deletion strains, locus YKL009W, strain mrt4, stronger effect = lower value 0.995 | S. cerevisiae deletion strains, locus YKL068W, stronger effect = lower value 0.99 | S. cerevisiae deletion strains, locus YKL085W, strain MDH1 (second series), stronger effect = lower value 0.97 | S. cerevisiae deletion strains, locus YKL085W, strain MDH1, stronger effect = lower value 0.97 | S. cerevisiae deletion strains, locus YKL190W, strain CNB1, stronger effect = lower value 0.978 | S. cerevisiae deletion strains, locus YKR001C, strain vps1, stronger effect = lower value 1 | S. cerevisiae deletion strains, locus YLR039C, strain RIC1, stronger effect = lower value 0.959 | S. cerevisiae deletion strains, locus YLR058C, strain SHM2, stronger effect = lower value 0.973 | S. cerevisiae deletion strains, locus YLR102C, strain apc9, stronger effect = lower value 0.978 | S. cerevisiae deletion strains, locus YLR262C, strain YPT6, stronger effect = lower value 0.951 | S. cerevisiae deletion strains, locus YLR268W, strain sec22, stronger effect = lower value 0.953 | S. cerevisiae deletion strains, locus YLR330W, strain CHS5, stronger effect = lower value 0.998 | S. cerevisiae deletion strains, locus YLR342W, strain FKS1 (second series), stronger effect = lower value 1.05 | S. cerevisiae deletion strains, locus YLR371W, strain rom2, stronger effect = lower value 0.993 | S. cerevisiae deletion strains, locus YLR418C, strain cdc73, stronger effect = lower value 0.955 | S. cerevisiae deletion strains, locus YML016C, strain PPZ1, stronger effect = lower value 0.988 | S. cerevisiae deletion strains, locus YML032C, strain rad52, stronger effect = lower value 1 | S. cerevisiae deletion strains, locus YML124C, strain tub3, stronger effect = lower value 0.993 | S. cerevisiae deletion strains, locus YMR078C, strain ctf18, stronger effect = lower value 0.989 | S. cerevisiae deletion strains, locus YMR223W, strain ubp8, stronger effect = lower value 0.948 | S. cerevisiae deletion strains, locus YMR263W, strain SAP30, stronger effect = lower value 0.96 | S. cerevisiae deletion strains, locus YMR307W, strain GAS1, stronger effect = lower value 1.1 | S. cerevisiae deletion strains, locus YNL067W, strain RPL9B, stronger effect = lower value 0.959 | S. cerevisiae deletion strains, locus YNL128W, strain TEP1, stronger effect = lower value 0.945 | S. cerevisiae deletion strains, locus YNL153C, strain GIM3, stronger effect = lower value 0.947 | S. cerevisiae deletion strains, locus YNL233W, strain BNI4, stronger effect = lower value 0.979 | S. cerevisiae deletion strains, locus YNL250W, strain rad50, stronger effect = lower value 0.97 | S. cerevisiae deletion strains, locus YNL271C, strain bni1, stronger effect = lower value 0.987 | S. cerevisiae deletion strains, locus YNL298W, strain CLA4, stronger effect = lower value 0.978 | S. cerevisiae deletion strains, locus YNL307C, strain MCK1, stronger effect = lower value 0.998 | S. cerevisiae deletion strains, locus YNL322C, strain KRE1, stronger effect = lower value 0.982 | S. cerevisiae deletion strains, locus YNR052C, strain pop2, stronger effect = lower value 0.991 | S. cerevisiae deletion strains, locus YOL006C, strain TOP1, stronger effect = lower value 0.936 | S. cerevisiae deletion strains, locus YOL012C, strain htz1 0.876 | S. cerevisiae deletion strains, locus YOL147C, strain pex11, stronger effect = lower value 0.991 | S. cerevisiae deletion strains, locus YOR061W, strain CKA2, stronger effect = lower value 0.964 | S. cerevisiae deletion strains, locus YOR069W, strain VPS5, stronger effect = lower value 0.994 | S. cerevisiae deletion strains, locus YOR136W, strain idh2, stronger effect = lower value 0.994 | S. cerevisiae deletion strains, locus YOR144C, strain elg1, stronger effect = lower value 0.993 | S. cerevisiae deletion strains, locus YOR184W, strain ser1, stronger effect = lower value 1.03 | S. cerevisiae deletion strains, locus YOR316C, strain cot1, stronger effect = lower value 0.975 | S. cerevisiae deletion strains, locus YPL055C, strain LGE1, stronger effect = lower value 0.935 | S. cerevisiae deletion strains, locus YPL241C, strain CIN2, stronger effect = lower value 0.99 | S. cerevisiae deletion strains, locus YPR119W, strain clb2, stronger effect = lower value 0.995 | S. cerevisiae deletion strains, locus YPR141C, strain kar3, stronger effect = lower value 0.968 | S. cerevisiae deletion strains, locus YPR163C, strain tif3, stronger effect = lower value 0.984 | S. cerevisiae deletion strains, locus YPR167C, strain met16, stronger effect = lower value 0.979 | S. cerevisiae deletion strains, strain wtn01, stronger effect = lower value 0.934 | S. cerevisiae strains, strain wild type, stronger effect = lower value 0.987
